# Data from PubChem BioAssay (NCATS).
# Results filed as inconclusive are left out. Entries that show only a call come without a potency. Active and inactive are the calls of the source. Unless noted, calls come from the whole dose curve; as a rule, active = well fitted curve in the direction sought with a large enough effect; inconclusive = small, poorly fitted or top-dose-only effect, or another doubt; inactive = no such curve, though single readings can be large; an effect the other way counts as inactive or inconclusive.
# How the values were obtained:
# [1] = A High-Content qHTS Against Drug Library for the Identification of Small Molecules that Inhibit DYT1 Early Onset Primary Dystonia-Associated Cell Pathology (AID 1645839; calls by dose curve); conditions: HEK293 Flp-In EGFP-delE TorsinA, punctate imaging, 48 h; series mostly up to 46.1 µM
# Outline: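 Cells were seeded and left for 24 h, then dosed with compound alongside tetracycline induction of mutant EGFP-TorsinA. They were incubated for 48 h, fixed in 4% paraformaldehyde, permeabilized and imaged for mislocalization (%pathology) and cell count.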
# [2] = molecular target: Cytochrome P450 2C9 (Homo sapiens) (UniProt P11712); assay: Cytochrome P450 family 2 subfamily C member 9 (CYP2C9) small molecule antagonists: luciferase biochemical (cell-free) qHTS assay (AID 1645842; active = well fitted curve in the direction sought with a large enough effect in the repeat runs; an effect the other way counts as inactive or inconclusive; note: nearly all actives have a fitted effect of over 55% in size; note: potency is the fitted concentration of half-maximal effect); conditions: P450-Glo CYP2C9 enzyme assay, luciferin luminescence; series mostly up to 57.4 µM
# Outline: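 P450-Glo CYP2C9 system: proluciferin substrate with enzyme in mix containing 0.4% BSA, 10 min at room temperature, then NADPH regeneration solution added and incubated 1 h at 37C. Detection reagent stopped reaction; luminescence read after 20 min as RLU.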
# [3] = Primary qHTS for small molecule stabilizers of the endoplasmic reticulum resident proteome: Secreted ER Calcium Modulated Protein (SERCaMP) assay (AID 1508630); conditions: SH-SY5Y GLuc-SERCaMP (Gaussia luciferase released on ER calcium loss) secretion, thapsigargin, luminescence; series mostly up to 38.4 µM
# Outline: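 The SH-SY5Y reporter protocol was run at 3 concentrations up to 38.3 uM (primary) or 11 concentrations (follow-up): 16 h compound, 100 nM thapsigargin for 4 h, then extracellular luciferase luminescence.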
# [4] = Primary qHTS for inhibitors of nuclear receptor binding SET domain protein 2 (NSD2) in an isogenic RCH-ACV NSD2 p.E1099K mutant (9B) (AID 1645876); conditions: RCH-ACV NSD2 E1099K (9B) viability, CellTiter-Glo, 72 h; series mostly up to 44.9 µM; note: nearly all actives have a fitted effect of over 70% in size; note: potency is the fitted concentration of half-maximal effect
# [5] = Primary qHTS for inhibitors of nuclear receptor binding SET domain protein 2 (NSD2) in an RCH-ACV wild type WT cells (2C) (AID 1645877); conditions: RCH-ACV (leukaemia line) NSD2 WT (2C) viability, CellTiter-Glo, 72 h; series mostly up to 44.9 µM; note: nearly all actives have a fitted effect of over 70% in size; note: potency is the fitted concentration of half-maximal effect
# [6] = molecular target: Cytochrome P450 2D6 (Homo sapiens) (UniProt P10635); assay: Cytochrome P450 family 2 subfamily D member 6 (CYP2D6) small molecule antagonists: luciferase biochemical (cell-free) qHTS assay (AID 1645840; active = well fitted curve in the direction sought with a large enough effect in the repeat runs; an effect the other way counts as inactive or inconclusive; note: nearly all actives have a fitted effect of over 55% in size; note: potency is the fitted concentration of half-maximal effect); conditions: P450-Glo CYP2D6 enzyme, luciferin luminescence, 1 h; series mostly up to 57.4 µM
# Outline: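 P450-Glo CYP2D6 system: proluciferin substrate converted by enzyme to luciferin, read by luminescence proportional to activity. Enzyme-substrate mix with compound 10 min at room temperature, then NADPH regeneration 1 h before detection reagent.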
# Papain (Carica papaya) = Papain (Carica papaya) (UniProt P00784); assay: Primary qHTS assay for inhibitors of the protease papain (AID 1645873); conditions: papain Z-FR-AMC cleavage, AMC fluorescence; series mostly up to 49.8 µM;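 note: papain turnover of Z-FR-AMC read as the AMC fluorescence gain over 10 min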
# [7] = molecular target: Catechol O-methyltransferase (Homo sapiens) (UniProt P21964); assay: Confirmatory Screen for Target Class Profiling of Small Molecule Inhibitors of Methyltransferases (AID 1745852); conditions: MTase-Glo luminescence, SAH detection, recombinant enzyme, stronger effect = lower value; measured here: COMT max response unless noted
# [8] = molecular target: Guanidinoacetate N-methyltransferase (Homo sapiens) (UniProt Q14353); assay: as above; conditions: MTase-Glo luminescence, SAH detection, recombinant enzyme; activity change, negative = inhibition: at 57.3 µM (top of the series)
# [9] = molecular target: Nicotinamide N-methyltransferase (Homo sapiens) (UniProt P40261); assay: as above; conditions: MTase-Glo luminescence, SAH detection, recombinant enzyme, stronger effect = lower value; measured here: NNMT max response unless noted
# [10] = molecular target: Phenylethanolamine N-methyltransferase (Homo sapiens) (UniProt P11086); assay: as above; conditions: MTase-Glo luminescence, SAH detection, recombinant enzyme, stronger effect = lower value; measured here: PNMT max response unless noted
# Phenylethanolamine N-methyltransferase (Homo sapiens), sequence (P11086 whole entry, looked up): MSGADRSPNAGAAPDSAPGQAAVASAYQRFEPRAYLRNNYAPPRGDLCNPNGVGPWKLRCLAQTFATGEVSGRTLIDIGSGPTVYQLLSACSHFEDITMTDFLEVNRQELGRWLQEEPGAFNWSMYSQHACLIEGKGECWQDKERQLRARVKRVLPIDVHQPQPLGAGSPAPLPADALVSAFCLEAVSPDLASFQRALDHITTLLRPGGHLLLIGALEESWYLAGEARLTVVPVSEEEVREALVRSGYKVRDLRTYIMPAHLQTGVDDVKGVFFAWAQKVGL
# Cytochrome P450 2D6 (Homo sapiens), sequence (P10635 whole entry, looked up): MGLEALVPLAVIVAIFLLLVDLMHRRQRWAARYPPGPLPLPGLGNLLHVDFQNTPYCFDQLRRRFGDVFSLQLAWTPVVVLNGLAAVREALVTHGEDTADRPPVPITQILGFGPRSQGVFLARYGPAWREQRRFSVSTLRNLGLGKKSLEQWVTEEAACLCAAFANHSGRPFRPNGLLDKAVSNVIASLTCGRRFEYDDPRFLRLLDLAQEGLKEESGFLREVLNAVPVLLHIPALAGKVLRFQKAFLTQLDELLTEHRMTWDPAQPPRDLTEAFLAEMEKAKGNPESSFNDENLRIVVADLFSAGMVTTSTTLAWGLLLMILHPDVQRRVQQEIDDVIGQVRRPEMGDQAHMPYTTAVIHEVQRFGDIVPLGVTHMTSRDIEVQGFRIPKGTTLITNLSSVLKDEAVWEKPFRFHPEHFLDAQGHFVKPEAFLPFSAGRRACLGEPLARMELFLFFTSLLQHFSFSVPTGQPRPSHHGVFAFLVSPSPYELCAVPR
# Cytochrome P450 2C9 (Homo sapiens), sequence (P11712 whole entry, looked up): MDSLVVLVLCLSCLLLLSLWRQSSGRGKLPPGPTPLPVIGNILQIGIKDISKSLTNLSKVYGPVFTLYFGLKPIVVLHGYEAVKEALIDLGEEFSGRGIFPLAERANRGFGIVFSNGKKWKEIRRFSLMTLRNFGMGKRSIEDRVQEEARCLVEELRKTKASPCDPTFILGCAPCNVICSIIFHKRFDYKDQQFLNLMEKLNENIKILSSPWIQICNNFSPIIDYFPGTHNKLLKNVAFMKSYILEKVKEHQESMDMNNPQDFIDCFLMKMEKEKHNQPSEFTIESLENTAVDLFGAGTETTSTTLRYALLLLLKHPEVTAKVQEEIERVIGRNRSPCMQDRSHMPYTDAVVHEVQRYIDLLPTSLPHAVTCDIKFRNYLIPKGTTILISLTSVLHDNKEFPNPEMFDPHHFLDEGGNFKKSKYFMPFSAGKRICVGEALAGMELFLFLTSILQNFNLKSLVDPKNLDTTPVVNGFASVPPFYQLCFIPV
# Papain (Carica papaya), sequence (P00784 whole entry, looked up): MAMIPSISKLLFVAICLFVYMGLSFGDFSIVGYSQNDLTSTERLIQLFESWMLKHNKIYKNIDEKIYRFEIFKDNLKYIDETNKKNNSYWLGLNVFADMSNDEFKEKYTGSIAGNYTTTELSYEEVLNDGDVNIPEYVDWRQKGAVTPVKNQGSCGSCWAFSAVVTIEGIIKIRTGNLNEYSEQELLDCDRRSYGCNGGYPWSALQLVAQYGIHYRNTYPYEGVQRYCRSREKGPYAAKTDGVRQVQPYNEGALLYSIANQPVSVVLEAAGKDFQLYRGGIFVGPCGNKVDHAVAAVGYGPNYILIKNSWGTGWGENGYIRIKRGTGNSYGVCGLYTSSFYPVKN
# Nicotinamide N-methyltransferase (Homo sapiens), sequence (P40261 whole entry, looked up): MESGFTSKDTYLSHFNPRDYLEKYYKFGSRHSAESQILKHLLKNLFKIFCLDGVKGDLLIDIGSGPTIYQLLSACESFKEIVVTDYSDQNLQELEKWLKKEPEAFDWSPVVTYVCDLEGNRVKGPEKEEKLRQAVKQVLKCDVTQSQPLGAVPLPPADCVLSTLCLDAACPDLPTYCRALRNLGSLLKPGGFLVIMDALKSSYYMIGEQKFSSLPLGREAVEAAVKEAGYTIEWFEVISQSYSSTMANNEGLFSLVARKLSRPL
# Catechol O-methyltransferase (Homo sapiens), sequence (P21964 whole entry, looked up): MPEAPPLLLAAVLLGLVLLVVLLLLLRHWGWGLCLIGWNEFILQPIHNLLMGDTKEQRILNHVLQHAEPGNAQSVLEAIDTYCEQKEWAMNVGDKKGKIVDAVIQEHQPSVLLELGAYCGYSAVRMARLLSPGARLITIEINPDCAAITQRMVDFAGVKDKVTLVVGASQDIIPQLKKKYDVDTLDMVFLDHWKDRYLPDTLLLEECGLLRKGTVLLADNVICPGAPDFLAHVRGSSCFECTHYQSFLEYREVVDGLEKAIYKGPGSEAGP
compound,measurement,setting,value
COc1c2occc2cc2ccc(=O)oc12,Potency,[1],inactive
same,Potency,[2],3.89 µM (active)
C[Se]CCC(N)C(=O)O (stereo not given),Potency,[3],inactive
same,Potency,[4],inactive
same,Potency,[5],inactive
Clc1ccc(C(Cn2ccnc2)OCc2ccsc2Cl)c(Cl)c1 (stereo not given),Potency,[6],0.692 µM (active)
same,Potency,[2],0.0692 µM (active)
same,Potency,[4],18.6 µM (active)
same,Potency,[5],18.6 µM (active)
NCCCCNCCCN,Potency,[3],inactive
same,Potency,Papain (Carica papaya),inactive
same,Potency,[5],6.61 µM (active)
COc1ccc2cc([C@H](C)C(=O)O)ccc2c1,Potency,[1],inactive
same,Potency,Papain (Carica papaya),inactive
Clc1ccc2c(N3CCN(CCCN4CCN(c5ccnc6cc(Cl)ccc56)CC4)CC3)ccnc2c1,Potency,[3],inactive
same,Potency,Papain (Carica papaya),inactive
same,Potency,[4],inactive
same,Potency,[5],inactive
O=C1c2c(O)cc(O)cc2OC(c2ccc(O)c(O)c2)C1O (stereo not given),Potency,Papain (Carica papaya),inactive
O=C(NCCO[N+](=O)[O-])c1cccnc1,Potency,[1],inactive
same,Potency,[6],inactive
same,Potency,[2],inactive
same,Potency,[4],inactive
same,Potency,[5],inactive
O=P(O)(O)C(O)(Cn1ccnc1)P(=O)(O)O,Potency,[3],inactive
same,"activity change, negative = viability loss",[4],6% [at 4.96 µM] (inactive)
same,outcome,[5],inactive [at 4.96 µM]
COc1c(O)cc2c(c1O)[C@@H]1O[C@H](CO)[C@@H](O)[C@H](O)[C@H]1OC2=O,Potency,[6],inactive
same,Potency,[2],inactive
same,Potency,[4],inactive
same,Potency,[5],inactive
same,activity,[7],-77.9%
same,"activity change, negative = inhibition",[8],0%
same,activity,[9],1.14%
same,activity,[10],-0.831%
